Assay results reported in PubChem BioAssay AID2315 (National Center for Advancing Translational Sciences (NCATS), 2010).
Hit rate of the full screen: of about 290,000 compounds, about 27,000 (9.3%) were called active. Many of the other results were omitted from the sample, so actives are more common in it than they were. Unmarked numbers belong to inactive results. No stated cut-off is given here; in the data, active means inhibition mostly above about 28% (no sharp cut-off); inactive means mostly below about 43%.

assay: A qHTS for Small Molecule Inhibitors of Shiga Toxin; conditions: Vero cells, Shiga toxin protein synthesis inhibition reporter; at 38.7 µM, stronger effect = higher value; further: 0% is about no effect

SMILES	inhibition
O=C(Nc1nnc(CCc2ccccc2)s1)C1CCCO1 (stereo not drawn)	39.5%
CCOC(=O)c1ccc(-n2c(CCC(=O)O)ccc2-c2ccccc2)cc1	1.31%
CCOC(=O)c1c(C)[nH]c(C)c1S(=O)(=O)NCCCc1ccco1	-3.37%
Cc1ccc(CNC(=O)C2(C(F)(F)F)C/C(=C\CCO)CCCO2)o1 (stereo not drawn)	-7.08%
COc1ccc(N2C(=O)c3ccccc3NC2c2ccc(OC)c(CN3CCOCC3)c2)cc1 (stereo not drawn)	64% (active)
Cc1c(C(=O)NC(C)C2CC3CCC2C3)cccc1[N+](=O)[O-] (stereo not drawn)	-7.71%
CC(=O)NCC(=O)N1CCC(n2nccc2NC(=O)CCCc2ccccc2)CC1	30.2%
Cc1noc(C)c1-c1ccc2ncnc(NCc3ccc4[nH]ccc4c3)c2c1	70.1% (active)
COc1ccccc1N=Nc1c(O)[nH]c(=S)[nH]c1=O	29.2% (active)
O=C(NCCCn1ccnc1)/C(=C\c1ccccc1F)NC(=O)c1ccccc1	-7.27%
Clc1ccc(-c2cc(-c3ccccn3)on2)c(Cl)c1	48.1%
CCC(C)N1CC(=O)N2Cc3[nH]c4ccccc4c3C[C@H]2C1=O (stereo partly drawn)	-5.65%
O=C(CCCCCn1c(=S)[nH]c2cc3c(cc2c1=O)OCO3)N1CCN(c2ccc(F)cc2)CC1	-1.92%
Cc1ccc(S(=O)(=O)c2c[nH]c3ccc(Cl)cc3c2=O)cc1	-4.43%
Cc1ccc(-c2cc(C(=O)N3CCC4(CC3)OCCO4)no2)cc1	58.1% (active)
Nc1c(C(=O)c2cccs2)sc2nsc(SCCN3CCCCC3)c12	45.8% (active)
CCCNC(=O)c1c(N)n(-c2ccc(S(N)(=O)=O)cc2)c2nc3ccccc3nc12	-14.1%
CCOc1ccc(CN(C)C(=O)c2ccc(=O)[nH]c2)cc1	-3.04%
O=C(CSCc1cccs1)N1CCCC1	55.4% (active)
O=c1c2cc(Br)ccc2nc(-c2cccc(Cl)c2)n1O	0.78%
CN(C)c1ccc(/C=N/NC(=O)C(O)c2ccc(Br)cc2)cc1 (stereo not drawn)	20.6%
CC(C)C(C(=O)NCc1ccco1)N(CC1CCCO1)C(=O)CNS(=O)(=O)c1ccc(F)cc1 (stereo not drawn)	-0.539%
CC(=O)c1sc(N/N=C\c2ccc(C)cc2)nc1C	72.3% (active)
CC(=O)Nc1ccc(S(=O)(=O)NC2(C(F)(F)F)C(=O)Nc3c2c(=O)[nH]c(=O)n3Cc2ccccc2)cc1 (stereo not drawn)	-2.93%
Cc1cccc(NC(=O)C(C)SCc2ccccc2)c1 (stereo not drawn)	30.2%

SMILES	inhibition
Cn1cc(C(=O)c2ccc(Cl)cc2Cl)cc1C(=O)NN	-5.33%
C=CCC1(CC=C)CCCN1C(=O)c1cc(COc2ccc(-n3cncn3)cc2)on1	40.9%
Cc1cccc(N2C(=O)CC(SC(N)=Nc3ccccc3)C2=O)c1 (stereo not drawn)	-8.18%
COc1ccc(NC(=O)c2cccc(Cl)c2)c[n+]1[O-]	-4.4%
O=C(c1cccc(C(=O)N2CCN(c3ccc(F)cc3)CC2)c1)N1CCN(c2ccc(F)cc2)CC1	-8.51%
OCCn1c(-c2ccccc2)csc1=Nc1ccccc1	29.8% (active)
C[C@H](NC(=O)[C@@H]1Cc2ccccc2CN1C(=O)OC(C)(C)C)C(=O)NC1CCCC1	-6.03%
COc1ccc(Cl)cc1NS(=O)(=O)c1cccc(C(=O)NCC2CCCO2)c1 (stereo not drawn)	-3.5%
Clc1ccc(Cc2nnc(-c3cccs3)o2)cc1	12.1%
Cc1[nH]c2ccc(C(=O)N3CCN(C)CC3)cc2c1C	45.9% (active)
CCOc1ccccc1NC(=O)COc1ccc(S(=O)(=O)N2CCCC2)cc1	14.6%
Cc1nc2ccc(C(=O)N(C)CC3CCCN(CCc4ccc(Cl)cc4)C3)cc2[nH]1 (stereo not drawn)	-8.28%
O=C(/C=C/c1ccc(Cl)cc1)Nc1ccc(Br)cn1	34.5%
CCOC(=O)C1(CCOc2ccccc2)CCN(C(=O)c2cncs2)CC1	-4.69%
CCn1c(/C=N/NC(=O)c2ccc(OC)cc2)nc2ccccc21	15%
COCCCn1c(SCC(=O)NC2CCCC2)nnc1-c1ccccc1	-6.72%
Cc1ccc(C(=O)NNC(=O)c2cccs2)cc1	86.5% (active)
CCCc1ccc(OCCNC(=O)c2ccco2)cc1	78.3% (active)
C/C(=N\NC(=O)c1cc(-c2ccc(O)cc2)nc2ccccc12)c1cccnc1	6.02%
Cc1ccc(NC(=O)c2cc(-c3ccc(C)o3)nc3ccccc23)nc1	-4.51%
O=C(O)CCCCc1nc2ccccc2s1	-9.29%
O=C(Nc1ccc(S(=O)(=O)NCC2CCCO2)cc1)c1ccc(F)cc1 (stereo not drawn)	-1.55%
COc1ccc(C(=O)CSc2nnc(-c3ccco3)o2)cc1	10.9%
CCc1ccccc1N(CC(=O)NCC1CCCO1)C(=O)CCC(=O)Nc1nccs1 (stereo not drawn)	-6.86%
Cc1c(C(=O)Nc2ccccc2)sc2nc3n(c(=O)c12)CCCCC3	95.7% (active)

SMILES	inhibition
COCCCNC(=O)CN1C(=O)CSc2ccc(S(=O)(=O)N3CCOCC3)cc21	15.9%
CCN(CC)C(=O)CSc1ncnc2c1cnn2-c1ccccc1	66.2% (active)
Cc1c(Cl)cccc1NC(=O)NCc1ccc(C)n1C	-6.17%
Cc1ccnc(N2C(=O)c3ccccc3C2Nc2ccc3c(c2)OCCO3)c1 (stereo not drawn)	162% (active)
Cn1ncc(Br)c1C(=O)NCc1cccs1	20.7%
O=C(Nc1nc2cc3c(cc2s1)OCCO3)c1cccc(S(=O)(=O)N2CCOCC2)c1	53.6%
COc1cccc(N(CC(=O)NC2CCCC2)C(=O)CCCC(=O)Nc2ccccn2)c1	-5.09%
COc1ccccc1CNC(=O)c1ccc(CS(=O)(=O)c2ccccc2)o1	2.09%
O=C(/C=C/c1ccccc1[N+](=O)[O-])OC1CCCCC1=O (stereo not drawn)	-5.74%
O=C(COC(=O)c1c2c(nc3ccccc13)/C(=C\c1cccs1)CCC2)Nc1ccccc1Cl	24.9%
CN1CCN(S(=O)(=O)c2cccc(C(=O)O)c2)CC1	24%
Cc1ccccc1-c1nnn(CC(=O)c2ccc(S(=O)(=O)N3CCCC3)cc2)n1	-5.14%
O=C(Nc1ccccc1)c1ccc2c(c1)OCO2	58.7% (active)
COc1ccccc1NC(=O)Nc1nnc(Cc2ccc(F)cc2)s1	22.5%
Fc1ccc(CSc2nnc(-c3cc4c(s3)-c3ccccc3CC4)o2)cc1	-15%
Cc1cccc(C)c1NC(=O)CSc1nc2c([nH]1)c(=O)n(C)c(=O)n2C	-8.9%
CCS(=O)(=O)C1=NSC2=NC(=O)/C(=C\c3cc(C)n(-c4cccc(OC)c4)c3C)C(=N)N21	21.9%
CCOC(=O)c1cc2cc3ccccc3cc2oc1=O	43.1% (active)
CCCC(=O)N1CCN(c2nnc(-c3ccc(C)cc3)c3ccccc23)CC1	-11.9%
Clc1c(OCCCn2ccnc2)ccc2ccccc12	17.6%
COc1ccccc1CC(=O)Nc1ccc([N+](=O)[O-])cc1OC	2.24%
NS(=O)(=O)c1ccc(CCNc2nc(C(F)(F)F)nc3ccccc23)cc1	-9.53%
c1ccc(CSCCc2ccncc2)cc1	-5.65%
Cc1nc(Nc2ccccc2F)c2nnn(Cc3ccccc3Cl)c2n1	-8.68%
c1ccc(CSc2nnc(-c3ccco3)n2Cc2ccccc2)cc1	94.3% (active)

SMILES	inhibition
Nc1ccc(-c2nnc(-c3ccc(-c4ccccc4)cc3)o2)cc1	63.4% (active)
CCc1ccc(-c2nnn(Cc3nn[nH]n3)n2)cc1	-3.04%
COc1ccc(NC(=S)N2CCC(NC(=O)c3cccc(F)c3)CC2)cc1	-12.4%
Cc1ccc2ccc3c(c2n1)NS(=O)(=O)c1ccccc1-3	-4.77%
S=c1[nH]nc(-c2cc(-c3ccccc3)n[nH]2)n1/N=C/c1c2ccccc2cc2ccccc12	-4.79%
O=C(NCc1ccccn1)[C@]1(C(F)(F)F)C[C@H](CCc2ccccc2)CCCO1	-3.98%
CC(=O)N1CCc2cc(S(=O)(=O)NC3CCCCC3)ccc21	-2.55%
CN(C)CCCn1c(=O)n(Cc2ccccc2)c(=O)c2c3c(sc21)CCCCC3	-7.1%
S=C(NCCc1ccccc1)N1CCCCC1	66.4% (active)
COc1ccc([N+](=O)[O-])cc1NCC(=O)c1ccc(C)cc1	17.1%
CSc1c(SCc2ccccc2)cnn(Cc2ccccc2)c1=O	10.6%
Cc1ccc(NC(=O)CN(C)C(=O)COC(=O)C(C)(C)Oc2ccc(Cl)cc2)cc1	-9.8%
O=C(Cc1ccccc1)Nc1cccc(NC(=O)c2ccccc2)c1	-14.6%
COc1ccc(C(=O)NCCc2ccc(S(N)(=O)=O)cc2)cc1OC	21%
NC(=O)c1c(NC(=O)c2ccccc2)sc2c1CCCC2	68.2% (active)
O=C(COc1ccc2c3c(c(=O)oc2c1)CCCC3)NCC(O)c1ccccc1 (stereo not drawn)	-3.53%
CC1CCN(CCCn2c(SCC(=O)NC3CCCC3)nc3ccccc3c2=O)CC1	17.3%
O=C(Cn1cnc2c(cnn2-c2ccccc2)c1=O)NCc1ccccc1	31.9%
COc1cc2c(cc1/C=C1/NC(=O)N(c3ccccc3)C1=O)OCO2	24.2%
COc1ccc(OC)c(NC(=O)c2ccc3c(c2)CCN3S(C)(=O)=O)c1	-5.31%
CC(C)(C)c1ccc(OC(=O)N2CCCCC2)cc1	104% (active)
COc1ccc(CCN2CC(C(=O)NCCN3CCNC3=O)CCC2=O)cc1 (stereo not drawn)	1.29%
CC(=O)Nc1ccc(NC(=O)COc2ccc(-c3ccccc3)cc2)cc1	10.7%
